TDP1 inh: inhibitors of human tyrosyl-DNA phosphodiesterase TDP1; Potency, µM (series often up to 130 µM), for the others: at the top dose activity change, negative = inhibition, usual class: inhibitors; recombinant TDP1, AlphaScreen DNA substrate cleavage; 350,000 compounds, 0.28% hits; Q9NUW8; further: nearly all actives have a fitted effect of over 40% in size
Target sequence (Q9NUW8 whole entry, looked up): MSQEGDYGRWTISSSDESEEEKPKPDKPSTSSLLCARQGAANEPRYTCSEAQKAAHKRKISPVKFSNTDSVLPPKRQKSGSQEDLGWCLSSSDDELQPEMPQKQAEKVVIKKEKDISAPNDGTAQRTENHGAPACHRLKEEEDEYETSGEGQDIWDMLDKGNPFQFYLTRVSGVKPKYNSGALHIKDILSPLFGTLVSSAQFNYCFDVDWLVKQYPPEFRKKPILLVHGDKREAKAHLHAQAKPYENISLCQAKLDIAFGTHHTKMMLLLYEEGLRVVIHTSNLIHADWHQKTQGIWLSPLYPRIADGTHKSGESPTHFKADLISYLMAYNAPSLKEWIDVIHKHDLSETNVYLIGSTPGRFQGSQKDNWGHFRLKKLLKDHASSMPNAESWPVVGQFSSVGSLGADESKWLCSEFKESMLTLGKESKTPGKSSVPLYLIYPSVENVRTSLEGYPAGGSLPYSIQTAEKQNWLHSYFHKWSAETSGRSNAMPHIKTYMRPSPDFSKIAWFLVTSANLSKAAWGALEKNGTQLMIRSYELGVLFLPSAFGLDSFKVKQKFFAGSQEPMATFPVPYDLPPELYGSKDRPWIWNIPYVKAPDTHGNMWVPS
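Signal: AlphaScreen proximity between streptavidin donor and anti-FITC acceptor beads on intact substrate. Reaction: Tdp1 1 nM, substrate 15 nM final, 5 min RT after 15 min compound preincubation.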
TDP1 cell CPT: growth inhibition of DT40 Tdp1-/-;hTDP1 cells with camptothecin (screen for TDP1 inhibitors); chicken DT40 Tdp1-/-;hTDP1 cells + 20 nM CPT, ATP luminescence, 48 h; Potency, µM (doses to about 46.2 µM), without a hit: at the highest dose activity change, negative = growth inhibition, usual class: inhibitors; 420,000 compounds, 12% hits; further: nearly all actives have a fitted effect of over 55% in size
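Cell growth measured by CellTiter-Glo luminescence after a minimum 48 h, 37 C compound exposure with 20 nM CPT in Tdp1-knockout DT40 cells stably expressing hTDP1, seeded 400/well; qHTS titration format.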
RORg inh: blocks mouse ROR gamma transcriptional activity | P51450 | Drosophila S2 Gal4-RORgamma UAS-luciferase reporter, 20 h | Potency, µM (doses to about 53.6 µM), for inactives: at the highest dose activity change, negative = inhibition, hits mostly inhibitors | 310,000 compounds, 5.4% hits; further: nearly all actives have a fitted effect of over 60% in size
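Luciferase reporter read in Schneider cells carrying Gal4-RORγ (mouse) and UAS-Photinus luciferase; cells given compound 1 h before 700 uM copper sulfate induction, then incubated 20 h at ambient temperature.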
DT40 TDP1 no CPT: qHTS for Inhibitors of human tyrosyl-DNA phosphodiesterase 1 (TDP1): qHTS in cells in absence of CPT | DT40 Tdp1-/- hTDP1 cells, no CPT, ATP luminescence, 48 h | AID 686978, 2013 | 420,000 compounds, 15% hits | Potency, µM (top dose mostly 46.2 µM), without a hit: at the top dose activity change, negative = growth inhibition, hits mostly inhibitors; further: nearly all actives have a fitted effect of over 55% in size
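Cells were dispensed at 400 per well, compounds added by pin tool, plates incubated ≥48 hr at 37 °C, then CellTiter-Glo added for 30 min at room temperature before luminescence reading. Line: DT40 Tdp1-/- complemented with hTDP1; camptothecin omitted.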
VP16 counter: Gal4-VP16 reporter inhibition counter-screen. Drosophila S2 Gal4-VP16 UAS-luciferase, luminescence, 20 h. Potency, µM (doses to about 53.6 µM), for inactives: at the highest dose activity, negative = inhibition, most hits filed as inhibitors. 310,000 compounds, 3.5% hits. AID 2546;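 further: Gal4-VP16 expression switched on by copper sulfate through the metallothionein promoter; nearly all actives have a fitted effect of over 50% in size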
The depositor's hits bear a star; u = inconclusive; x = no result shown; ! = not active in a repeat; [ ] = another dose, or the depositor's remark. Rows were chosen to be rich in hits. Some 19% of all compounds tested hit in one or more screens of this group. The call rests on the fitted dose curve; in most records, active means well fitted curve in the direction sought with a large enough effect; inconclusive means small, poorly fitted or top-dose-only effect, or another doubt; inactive means no such curve, though single readings can be large; an effect the other way counts as inactive or inconclusive. On the % scale 0 is the no-effect control and ±100 the full control effect; potency means the concentration at half of the fitted maximal effect.

SMILES | TDP1 inh | TDP1 cell CPT | RORg inh | DT40 TDP1 no CPT | VP16 counter
O=C(Cn1cnc2c(cnn2-c2ccc(F)cc2)c1=O)N1CCN(c2ccccc2)CC1 | -2%[56.1 µM] | -22% | u | -18% | -3%
CCOc1ccc(NC(=O)c2c(NC(=O)c3cccs3)sc3c2CCC(C(C)(C)C)C3)cc1 (stereo not drawn) | x | -17% | x | -15% | x
Cc1ccc(C)c(-n2cc(CNC(C)Cn3cncn3)c(-c3ccccc3)n2)c1 (stereo not drawn) | 2% | u | 8% | u | 0%
COc1ccc(C(=O)Nc2ccc(S(=O)(=O)N3CCc4ccccc43)cc2)cc1 | x | 26µM* | x | 23µM* | x
O=C(NC(=S)Nc1cccc2c(O)cccc12)c1ccccc1[N+](=O)[O-] | 7%[56.1 µM] | -22% | u | -10% | u
COc1ccc(OC)c(CCNC(=O)c2ccc3c(c2)c(C)c(C)n3Cc2ccccc2)c1 | 5% | 16µM* | x | u | x
CCOc1ccc(-c2nc(Cn3c(=O)cc(C)c4c(C)nn(-c5ccccc5)c43)c(C)o2)cc1 | 1% | 3% | x | 16% | x
Cc1ccc(NC(=O)CN2C(=O)S/C(=C/c3ccncc3)C2=O)cc1 | 5% | 16µM* | 13% | u | -12%
Cc1ccc(S(=O)(=O)NCC(=O)N(CC2CCCO2)C(C(=O)NC2CCCC2)C(C)C)cc1 (stereo not drawn) | 9% | 6% | 6% | -18% | -4%
CCOC(=O)N1CCN(C(=O)CCC2CCCC2)CC1 | 3% | 1% | 2% | -10% | -16%
Cc1cccc(CN2CCN(C3CN(Cc4cn(Cc5ccc(Cl)cc5)nn4)S(=O)(=O)C3)CC2)c1 (stereo not drawn) | x | 18µM* | x | 21µM* | x
CC(=Nc1ccc(O)cc1)c1sc2ccccc2c1O | 3% | 15µM* | 19% | 13µM* | -11%[0.365 µM]
CCc1ccccc1NC(=O)CCC(=O)N1CCSc2ccccc21 | x | u | 2% | -29% | 0%
CCCc1sc(N2CCCC(C(N)=O)C2)nc1-c1ccccc1 (stereo not drawn) | 9% | u | 30% | 18µM* | 0%
O=C(c1nc2ccccn2c1CNCCCn1ncc2ccccc21)N1CCCC1 | 0% | 0% | 29% | -29% | -8%
CN[C@H]1CC[C@@H](c2ccc(Cl)c(Cl)c2)c2ccccc21 | 6% | 15µM*! | x | 15µM* | x
Cc1noc(C)c1CN1C(=O)c2cccc([N+](=O)[O-])c2C1=O | x | 2% | -12% | -19% | -13%
COc1cccc(N2CCN(c3ncnc4c3cnn4-c3ccc(C)cc3C)CC2)c1 | 9% | 1.8µM* | 36% | 2.6µM* | -13%
ClCCN1C2=NCCCN2c2ccccc21 | 5% | -4% | 27% | -19% | 3%
CC(=O)c1cccc(NC(=O)CN2C(=O)CN(C)C(=O)c3ccccc32)c1 | 0% | -5% | x | 16% | x
CCOC(=O)/C(O)=C/c1ncc(C(F)(F)F)cc1Cl | 0% | 23µM* | 8.9µM* | u | 10µM*
O=C(N/N=C/C=C/c1ccccc1)c1n[nH]c2c1CCC2 | 6% | 1.6µM* | 9% | 0.82µM* | -25%
CCOc1ccc(OCC)c(NC(=O)CN2CCC(NC(=O)c3cccc(F)c3)CC2)c1 | 6% | 23µM* | 12% | 16µM* | -20%
O=c1c2cc(Br)ccc2[nH]c(=S)n1Cc1ccccn1 | 5% | u | 2.8µM* | u | u
CCc1nnc(SCC(=O)Nc2ccccc2Cl)nc1CC | 0% | 16µM*! | 0% | u | -2%
O=c1cc(/N=C/c2coc3cc(Br)ccc3c2=O)[nH]c(=S)[nH]1 | 5% | u | 30% | u | 2%
CCOc1ccc(CCNC(=O)c2nn(-c3ccc(OC)c(Cl)c3)c(=O)c3c2c2ccccc2n3C)cc1OCC | 0% | -22% | x | u | x
